Assay results taken from PubChem BioAssay (NCATS).
Records with an inconclusive call do not appear. A call without a number means that no potency is given here. Active and inactive are the calls of the source. Calls come from the whole dose curve; as a rule, active = well fitted inhibition curve with a large enough effect; inconclusive = small, poorly fitted or top-dose-only effect; inactive = flat fitted curve, though single readings scatter.

The molecules below were run against Glutathione peroxidase 1 (Homo sapiens) (UniProt P07203) (assay: Primary qHTS Assay for Inhibitors of Recombinant Selenoprotein Glutathione Peroxidase 1 (GPX1) (AID 1845191; note: nearly all actives have a fitted effect of over 65% in size)). Details: recombinant GPX1, GR-coupled NADPH fluorescence, 15 min; series mostly up to 48.8 µM.
Excerpt: Assay Provider: Elias S.J. Arner MD PhD.
Department of Medical Biochemistry and Biophysics
Karolinska Institutet, Solna, Stockholm, Sweden
Selenoprotein glutathione peroxidases (GPX), like the ubiquitously expressed GPX1 and the ferroptosis modulator GPX4, enact their antioxidant activities by reducing hydroperoxides using glutathione. […] GPX1 and GPX4 inhibitors have thus shown promise as anti-cancer agents. Existing inhibitors are often promiscuous, or modulate GPX activity only indirectly, so novel direct inhibitors identified through screening against GPX1 and GPX4 could be valuable. Here, we developed optimized glutathione reductase (GR)-coupled GPX assays for the biochemical high-throughput screen (HTS) of almost 12,000 compounds with known mechanisms of action. Initial hits were triaged using a GR counter-screen, assessed for isoform specificity using a separate GPX2 assay, and were assessed for general selenocysteine-targeting activity using a thioredoxin reductase (TXNRD1) assay. With this suite of assays, we identified novel GPX1/GPX2- and GPX4-specific inhibitors and can here present a validated pipeline for future discovery research for selenoprotein-targeting agents.
SEQUENCE No. (e.g., 1, 2, 3, etc.); […] (e.g., Cells, Incubation, Reagent, etc.); VALUE; DESCRIPTION.
1; Reagent 1; 3 uL; GPx1 enzyme or no enzyme control in 1536-well, black, solid Greiner assay plate.
2; Compound; 25 nL; Kalypsis pin tool (Wako USA) equipped with a 1536-well pin head.
3; Incubation; 30 min; room temperature.
4; Reagent 2; 1 uL; 10 nM GPX1, 1 mM GSH, 0.5 mM CHP, 0.5 mM NADPH, 100 nM GR, 0.01% BSA substrate
5; Detection; Fluorescence; ViewLux microplate reader, excitation 340 nm and emission 450 nm.
6; Incubation; 15 min; room temperature.
7; Detection; Fluorescence; ViewLux microplate reader, excitation 340 nm and emission 450 nm.
NOTES (numbers refer to Sequence numbers above)
1. 3 uL of 16.66 nM GPX1 and 0.016% BSA in assay buffer (50 mM Tris-HCl, 2 mM EDTA (pH 7.5), 150 mM NaCl) was added to columns 3-48 of 1536-well assay plates using a BioRAPTR Flying Reagent Dispenser (Let's Go Robotics (LGR), Carlsbad, CA). A no-enzyme control (0.01% BSA in TES assay buffer) was added to columns 1-2.
2. 25 nL of test compounds and DMSO controls were added to each well with a pin tool (Kalypsys).
3. The assay plates were incubated for 30 minutes at room temperature.
4. 1 uL of master mix (500 nM glutathione reductase (GR), 5 mM reduced glutathione (GSH), 2.5 mM NADPH in assay buffer) was added. 1 uL of cumene hydroperoxide (CHP) ([2.5 mM] in 50% EtOH) was then added within 5 minutes to initiate the reaction. Final concentrations were: 10 nM GPX1, 1 mM GSH, 0.5 mM CHP, 0.5 mM NADPH, 100 nM GR, 0.01% BSA.
5. Initial fluorescence readout (t=0) at 340/450 nm was measured using a ViewLux multimodal detector (PerkinElmer, Waltham, MA).
7. Endpoint fluorescence readout (t=15) at 340/450 nm was measured 15 min after room temperature incubation.

Sequence of Glutathione peroxidase 1 (Homo sapiens) (P07203 whole entry, looked up): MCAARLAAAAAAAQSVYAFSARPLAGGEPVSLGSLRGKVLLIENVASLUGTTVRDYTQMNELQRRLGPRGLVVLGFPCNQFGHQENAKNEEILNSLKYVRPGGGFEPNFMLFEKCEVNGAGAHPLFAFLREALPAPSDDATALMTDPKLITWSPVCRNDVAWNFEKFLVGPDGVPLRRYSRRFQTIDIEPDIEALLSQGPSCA

Compound	Potency
CCCCn1c(=O)n(Cc2ccccc2F)c(=O)c2[nH]c(Cc3ccc(NC(C)=O)cc3)nc21	inactive
COc1nccc(-c2c(-c3ccc(F)cc3)ncn2C2CCNCC2)n1	inactive
O=C(NC[C@H](O)CO)c1ccncc1Nc1ccc(I)cc1F	inactive
CCn1c(-c2nonc2N)nc2cncc(CNC3CCNCC3)c21	inactive
COc1ccc(-c2oc3c(CC=C(C)C)c(O)cc(O)c3c(=O)c2O)cc1	inactive
CC[C@H](C=C[C@@H](C)[C@H]1CC[C@H]2[C@@H]3CC=C4C[C@@H](O)CC[C@]4(C)[C@@H]3CC[C@]12C)C(C)C	inactive
COc1cc(F)c(C(C)C)cc1-c1ccc(C(F)(F)F)cc1CN1C(=O)O[C@H](c2cc(C(F)(F)F)cc(C(F)(F)F)c2)[C@@H]1C	inactive
CC[C@@H]([C@H](C)O)n1ncn(-c2ccc(N3CCN(c4ccc(OCC5CO[C@@](Cn6cncn6)(c6ccc(F)cc6F)C5)cc4)CC3)cc2)c1=O (stereo not given in full)	inactive
CC(C)Oc1cc(Nc2nc(N[C@@H](C)c3ccc(F)cn3)ncc2Cl)[nH]n1	inactive
CN(C)c1nc(Cc2ccc(NC(=O)c3ccc(C(F)(F)F)cc3)cc2)nc(N(C)C)c1CC(=O)O	inactive
C=CC(=O)Nc1cccc(Sc2nc(Nc3ccc(N4CCN(C)CC4)cc3)ncc2Cl)c1	inactive
NCc1c[nH]c(=S)n1[C@H]1CCc2c(F)cc(F)cc2C1	inactive
Cc1cc(C(C)Nc2ccccc2)c2nc(N3CCOCC3)cc(=O)n2c1 (stereo not given)	inactive
COc1ccc(CCC(=O)Nc2nc3ccc(Cl)cc3s2)cc1OC	inactive
CN(C)CCCNC(=O)c1ccc(-c2cc(O)c3ncccc3c2)cc1	inactive
O=C(O)CCNc1cc(N2CCc3ccccc3CC2)nc(-c2ccccn2)n1	inactive
CC(C)C[C@H](NC(=O)c1cc2ccccc2s1)C(=O)N1CCN(C(=O)[C@H](CO)NS(=O)(=O)c2ccc(Cl)cc2Cl)CC1	inactive
COc1ccc(-c2ccc3ncc4c(c3c2)n(-c2ccc(N3CCNCC3)c(C(F)(F)F)c2)c(=O)n4C)cn1	inactive
CCCCOCCOc1nc(-c2ccc(C(=O)O)c(F)c2)sc1C	inactive
O=C(NCCCCN1CCOCC1)c1cc2ccccc2o1	inactive

Compound	Potency
O=c1[nH]nc(OCCCc2ccc(Cl)cc2)c(NCc2cccnc2)c1Br	inactive
CC1CNc2c(cccc2S(=O)(=O)N[C@@H](CCCN=C(N)N)C(=O)N2CC[C@@H](C)C[C@@H]2C(=O)O)C1 (stereo not given in full)	inactive
C[C@@]1(c2cc(-c3cncnc3)c(F)cc2F)CCSC(N)=N1	inactive
N#Cc1c(N(CC(=O)O)CC(=O)O)sc(C(=O)O)c1CC(=O)O	inactive
N#CC(c1ccnc(NCCc2cccnc2)n1)c1nc2ccccc2s1 (stereo not given)	inactive
COc1cc2nccc(Oc3ccc(NC(=O)Nc4ccc(F)cc4F)c(F)c3)c2cc1OC	inactive
CN1c2ccccc2C(=O)N2CCc3c([nH]c4ccccc34)C21 (stereo not given)	inactive
O=C(Nc1cccc(Cl)c1)Nc1ncc(CCNc2ncnc3ccsc23)s1	inactive
CN1C(=O)C[C@H](C(=O)N[C@@H](Cc2cnc[nH]2)C(=O)N2CCC[C@@H]2C(N)=O)NC1=O	inactive
O=c1cc(-c2ccc(O)c(O)c2)oc2cc(O)cc(O)c12	inactive
O=C(c1ccc(C(=O)N2CCC(N3CCCC3)CC2)c(Nc2ccccc2)c1)N1CCC(N2CCCC2)CC1	inactive
O=C(O)C1=CC(O)C(O)[C@H](O)C1 (stereo not given in full)	inactive
CN(C)c1ccccc1CN1CCCN(Cc2ccccc2N(C)C)C1c1ccncc1	inactive
CC(NCCc1ccc(O)cc1)C(O)c1ccc(O)cc1 (stereo not given)	inactive
CCCCC(F)(F)[C@@]1(O)CC[C@H]2[C@H](CC(=O)[C@@H]2CCCCCCC(=O)O)O1	inactive
CC(C)(OCc1nn(Cc2ccccc2)c2ccccc12)C(=O)O	inactive
CN1CCC(COc2cnc(-c3cccc(Cn4nc(-c5cccc(C#N)c5)ccc4=O)c3)nc2)CC1	inactive
O=C(O)c1ccc(O)c2ncc(N3CCOCC3)cc12	inactive
CC(C)(C)c1nc(-c2cccc(NS(=O)(=O)c3c(F)cccc3F)c2F)c(-c2ccnc(N)n2)s1	inactive
NC(=O)c1ccc(N(C(N)=O)c2c(F)cccc2F)nc1-c1ccc(F)cc1F	inactive
